Measured values: the OligoGym collection
Further: reference of the scale not given here.

These sequences were tested against SASH1 (assay: pooled miR-30 sensor sort-seq; sequence = guide strand). Settings: shRNA.
For TAACTCTTGAGTCTGTTACTTT, the sensor-assay potency score (higher = more potent) was -0.488.
Work on TAGCTTTCCGAGTCTTGCCGTT yielded a sensor-assay potency score (higher = more potent) of -0.384.
For TATTTTTTAGACATTCTCTTTC, the sensor-assay potency score (higher = more potent) was -0.235.
With TTTTAGGTTAATCCGATCCAGG the sensor-assay potency score (higher = more potent) was -1.32.
With TAGATGAACTTGAACGTGCCGA the sensor-assay potency score (higher = more potent) was 0.105.
Work on TAATGTACAATAACTCTTGAGT yielded a sensor-assay potency score (higher = more potent) of -0.698.
For TTGACCATCATCATTAGCTGAA, the sensor-assay potency score (higher = more potent) was 0.388.
Sequence TTGAGCTTGAGTGAGTCTGTGT has a sensor-assay potency score (higher = more potent) of 0.495.
With TTCAGGTACAATCTGAGGGGGC the sensor-assay potency score (higher = more potent) was -0.224.
TAGTTGTCAATTTCTGAGGTTC was tested, and the sensor-assay potency score (higher = more potent) was -0.0207.
With TTTCGTAGCATCCTGAGTCTCG the sensor-assay potency score (higher = more potent) was 0.799.

The sequences below were run against SASH3 in the same assay as above. Settings: shRNA.
TAGTCCAGCAGCAGCTCGGCGG gave a sensor-assay potency score (higher = more potent) of -1.4.
Sequence TTGGCAAAATCCTTGAAGCTGC has a sensor-assay potency score (higher = more potent) of -0.67.
TTGAAGTCTTCCAGTGTCTGGT showed a sensor-assay potency score (higher = more potent) of 0.225.
With TTGACCATCTGTAATCAGCCTT the sensor-assay potency score (higher = more potent) was 0.123.
With TTTTAGACTGACCTGAAACATT the sensor-assay potency score (higher = more potent) was -1.36.
With TGACCATCTGTAATCAGCCTTG the sensor-assay potency score (higher = more potent) was -0.932.
For TTGAGCAGGAGGGTGGATGTGT, the sensor-assay potency score (higher = more potent) was -0.276.
TAGGGTTTTTAGACTGACCTGA gave a sensor-assay potency score (higher = more potent) of 0.692.
ATCATCTTGCCCATCTTCCTGT showed a sensor-assay potency score (higher = more potent) of -0.431.
TTCTGGAATGTTATCATCCAGA showed a sensor-assay potency score (higher = more potent) of -1.05.
TAGCTTTTACCAAAGTTCCTGG gave a sensor-assay potency score (higher = more potent) of -0.621.
For TGATCTGGATCACATCTCCTTT, the sensor-assay potency score (higher = more potent) was -1.14.

These sequences were tested against SC5DL in the same assay as above. Settings: shRNA.
In the case of TAAACTTAATCTCTCGACGGAC, the sensor-assay potency score (higher = more potent) is reported as -0.573.
For TATATGGTAAGGTAGACTCTGA, the sensor-assay potency score (higher = more potent) was -0.406.
With TTTACTATGTATCTTGACTGTA the sensor-assay potency score (higher = more potent) was -0.0112.
In the case of TTATTAAGCACAATGATTCTTA, the sensor-assay potency score (higher = more potent) is reported as -0.0651.
TTACTATGTATCTTGACTGTAT gave a sensor-assay potency score (higher = more potent) of 0.237.
For TATCATTATCATACCAACGTTG, the sensor-assay potency score (higher = more potent) was -0.725.
For TTGAAGAATTAACCATTCCTGA, the sensor-assay potency score (higher = more potent) was -0.422.
TAAAAAAATAGTAATCTGCAAC showed a sensor-assay potency score (higher = more potent) of -0.802.
For TTGAATGAGCCGCCAATCCTAT, the sensor-assay potency score (higher = more potent) was -0.95.
TTAACCAAGATGTACAGACTTA showed a sensor-assay potency score (higher = more potent) of -0.113.
With AAGACTAATAGCTTGTCGGAAG the sensor-assay potency score (higher = more potent) was -1.
TTTCATTAATGCATGATCGAAG gave a sensor-assay potency score (higher = more potent) of -0.355.

These sequences were tested against SCAF4 in the same assay as above. Settings: shRNA.
In the case of TTTAATAGCAGCTTTAGTGATG, the sensor-assay potency score (higher = more potent) is reported as -0.529.
In the case of TTACACTTTTTGATGAACTTTT, the sensor-assay potency score (higher = more potent) is reported as -0.768.
In the case of TAACTGAGCTGTGATAGCCTGA, the sensor-assay potency score (higher = more potent) is reported as -0.339.
For TTTCTTGAGATCGAGATCGGGG, the sensor-assay potency score (higher = more potent) was -0.563.
In the case of TTGTTCTACTTCCATTTCCTGC, the sensor-assay potency score (higher = more potent) is reported as -0.925.
